Assay outcomes as filed in PubChem.
TWEAK Fn14 block: blocks TWEAK-Fn14 interaction in a reporter cell assay. TWEAK-stimulated Fn14 reporter cells, luciferase luminescence, 8 h. inhibition, % at 10 µM. 360,000 compounds, 2% hits. AID 1159606; in the data active = inhibition above about 50%
HIF-2a block: HIF-2a inhibition. 786-0 RCC cells HIF-2a reporter, luciferase luminescence, overnight. inhibition, % at 18.8 µM. 360,000 compounds, 0.72% hits. AID 624352;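 active = inhibition of the luminescence signal of 40% or more relative to plate controls, in a single-dose primary screen at 18.75 µM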
TROY NFkB inh: inhibitors of TROY-dependent NF-kB signaling; inhibition, % at 10 µM; Q293 LMP1-TROYcd NF-kB luciferase reporter, 4 h; 360,000 compounds, 0.98% hits;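 active = compounds whose plate-normalised and pattern-corrected inhibition of the luciferase reporter signal at the single screening dose is 50% or more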
MITF TRPM1 inh: MITF TRPM1 promoter inhibition in SK-MEL-5 cells; inhibition, % at 12.5 µM; SK-MEL-5 TRPM1 promoter luciferase, 24 h; 330,000 compounds, 0.83% hits;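 active = mean inhibition across replicates of 60% or more, whatever share of single replicates reaches that level; inconclusive = some that reach 60%, reason not given; inactive = mean inhibition across replicates below 60%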
Shn3 3UTR inh: inhibitors of Schnurri-3 3'UTR reporter in osteoblasts | Clone20 osteoblast Shn3 3'UTR firefly luciferase, 24 h | inhibition, % at 12.5 µM | 360,000 compounds, 0.52% hits | AID 588674;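 active = mean inhibition of at least 75% with every replicate also reaching 75%; inconclusive = mean inhibition at least 75% but some replicate below; inactive = mean inhibition below 75%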
EBV LMP1 NFkB: inhibitors of Epstein-Barr LMP1-induced NF-kappaB reporter; inhibition, % at 12.5 µM; LMP1-induced NF-kappaB luciferase reporter cells, luminescence; 350,000 compounds, 0.69% hits; in the data active = inhibition above about 41%; inconclusive = no clear call, values can overlap the other calls
Each line names hits and unclear results; the compound was inactive in the other large screens; ! = not active in a repeat. This is a sample that favours compounds with a hit; in the whole collection about 3.4% have one here.

NNC(=O)c1[nH]c2ccc([N+](=O)[O-])cc2c1-c1ccccc1	none (no result: MITF TRPM1 inh)
FC(F)Oc1ccc(-c2c[n+]3c(n2-c2ccccc2)CCCCC3)cc1	none
Cc1cc2nc(-c3cccc(Cl)c3)c(CC(C)(C)C)n2c(C)c1Br	none (no result: MITF TRPM1 inh, EBV LMP1 NFkB)
Cn1c(=NC(=O)c2ccccc2[N+](=O)[O-])sc2cc(S(C)(=O)=O)ccc21	TWEAK Fn14 block 51
Cc1occc1C(=O)N/N=C/c1c(O)ccc2ccccc12	none
Cc1ccc(NC2=CC(=O)C(=O)c3ccccc32)cc1	MITF TRPM1 inh 95.2
CC(=O)c1cccc(-c2ccnc3c2CC(C(=O)NCc2ccco2)O3)c1 (centres undefined)	none (no result: MITF TRPM1 inh, EBV LMP1 NFkB)
Nc1nc(Cl)cc(N2CCC(c3cc(-c4ccc(Cl)cc4)n[nH]3)CC2)n1	TWEAK Fn14 block 94, MITF TRPM1 inh 65, Shn3 3UTR inh 81
c1ccc2c(c1)c1ccccc1n2CN1CCOCC1	TWEAK Fn14 block 75 (no result: TROY NFkB inh)
O=C(/C=C\c1ccco1)Nc1nc(-c2ccc3ccccc3c2)cs1	TWEAK Fn14 block 83.3
O=C(N/N=C/c1cc2c3c(c1O)CCCN3CCC2)c1ccccc1O	EBV LMP1 NFkB 65.4
COc1ccc(C(NC(C)=O)c2cc(Cl)c3cccnc3c2O)cc1 (centres undefined)	Shn3 3UTR inh 89.6, EBV LMP1 NFkB 42.2
COc1ccc(C(=O)NCC(=O)OCC(=O)NCCC2=CCCCC2)cc1	none
CCCC(=O)N1CCC1(C)C(=O)NS(=O)(=O)c1ccc(C)cc1 (centres undefined)	none (no result: MITF TRPM1 inh, EBV LMP1 NFkB)
COc1ccc(CN(C(=O)CSc2nnc(-c3c[nH]c4ccccc34)o2)c2ccc(F)cc2)cc1OC	TWEAK Fn14 block 72.0
Cc1ccc(C)c(N2CCN(C(=O)c3ccc(CS(=O)(=O)c4ccccc4C)o3)CC2)c1	TWEAK Fn14 block 55.4
O=C(O)c1ccc(N=c2oc3cc(O)ccc3cc2C(=O)NCc2ccccc2)cc1	none
Cc1cc(C)cc(N2C(=O)c3nccnc3C2=O)c1	none
CCCCC(=O)OCC(=O)C1(O)Cc2c(O)c3c(c(O)c2C(OC2CC(NC(=O)C(F)(F)F)C(O)C(C)O2)C1)C(=O)c1c(OC)cccc1C3=O (centres undefined)	MITF TRPM1 inh 61, EBV LMP1 NFkB 48
CCCCc1c(C)c(C#N)c2[nH]c3ccccc3n2c1=O	TROY NFkB inh 52
CC(=NNC(=S)N1CCC1)c1ccccn1	MITF TRPM1 inh 69.3, Shn3 3UTR inh 92.1, EBV LMP1 NFkB 50.3
Cc1ccc(NC(=O)/C=C/c2ccc([N+](=O)[O-])s2)cc1	TWEAK Fn14 block 50.5, MITF TRPM1 inh 81.9
COc1ccc(-n2nnnc2-c2cnc(N3CCCC3)nc2C(F)(F)F)cc1	Shn3 3UTR inh 87
Cc1cccc(C(=O)N2CCCC(Nc3ccc(C)c(C)c3)C2)n1 (centres undefined)	none
CCCNC1=C(N(C(C)=O)c2cccc(F)c2)C(=O)c2ccccc2C1=O	TWEAK Fn14 block 78.8, HIF-2a block 73.1, MITF TRPM1 inh 98.4
Cc1cc(Cl)c(S(=O)(=O)Nc2ccc3c(c2)OCCO3)cc1OCC(=O)NC1CCCCC1	TWEAK Fn14 block 56, TROY NFkB inh 59
O=C(CCl)Nc1cn(-c2ccccc2)nc1-c1ccccc1	MITF TRPM1 inh 74
CCOC(=O)c1c(NC(=O)CSc2nccn2C)sc(C(=O)NC)c1C	none
C=CCNc1nc(-c2sc(NC(=O)C(C)(C)C)nc2C)c(-n2cc(-c3ccccc3)nn2)s1	TWEAK Fn14 block 57.5 (no result: MITF TRPM1 inh, Shn3 3UTR inh, EBV LMP1 NFkB)
O=C1C2CC=CCC2C(=O)N1c1nccs1 (centres undefined)	none
CN(CC(=O)Nc1ccccc1Br)C(=O)c1ccccc1OCc1ccccc1Cl	none
Cc1ccc2nc(-c3ccc(SCC(=O)O)nc3)[nH]c2c1	none
CC1(C(=O)Nc2cccc3c2CCCC3)CCN1C(=O)Cc1ccccc1Cl (centres undefined)	none (no result: MITF TRPM1 inh, EBV LMP1 NFkB)
CC(C)(C)c1ccc(Cn2c(=N)n(CC(O)c3ccco3)c3ccccc32)cc1 (centres undefined)	TWEAK Fn14 block 69.5, TROY NFkB inh 53.9, MITF TRPM1 inh 98.0, Shn3 3UTR inh 82.5
Nc1c(N(CCC2=CCCCC2)C(=O)COc2ccc(F)cc2)c(=O)[nH]c(=O)n1Cc1ccccc1	MITF TRPM1 inh 92
Cc1ccc(Cc2c(C(C)(C)C)nc3ccc(Br)cn23)cc1	none (no result: MITF TRPM1 inh, EBV LMP1 NFkB)
CC(=O)C12OC(C)(C)OC1CC1C3CCC4=CC(=O)C=CC4(C)C3(F)C(O)CC12C (centres undefined)	none
COc1ccc(Cl)cc1C(=O)NCCN(C)C	none
CCc1ccc(C(=O)COC(=O)c2n[nH]c3ccccc23)cc1	TWEAK Fn14 block 62
CCOc1ncccc1C(=O)NNC(=O)c1cccc(S(=O)(=O)N2CCOCC2)c1	TWEAK Fn14 block 97
Cc1nc(N)nc(N(C)c2ccccc2)c1Br	none
COc1ccc(S(=O)(=O)N2CCCCCC2)cc1NC(=O)CN1C(=O)CNC1=O	none
Cc1ccc(NC(=O)c2cc(-n3cnnc3)ccc2Cl)cc1	none
COc1ccccc1-c1c(-c2ccc(O)cc2O)n[nH]c1C(F)(F)F	Shn3 3UTR inh 90.8
CN(C)CCNC(=O)c1cccc2nc3c(ccc4ccccc43)nc12	MITF TRPM1 inh 85.8
Cc1ccc(Cc2c(C3CCCCC3)nc3c(C)cc(Br)cn23)cc1	TWEAK Fn14 block 57.3 (no result: MITF TRPM1 inh, Shn3 3UTR inh, EBV LMP1 NFkB)
CNc1cc(-n2nc(C)cc2-c2ccccc2)ncn1	none
CCOC(=O)c1c(C)[nH]c(C(=O)OCC(=O)Nc2cc(Cl)ccc2OC)c1C	none
Cc1nn(-c2ccccc2)c(N)c1-c1ccccc1	none
COc1ccc(-c2nn(-c3ccccc3)cc2C(=O)NC(=S)NNC(=O)c2ccncc2)cc1	TWEAK Fn14 block 60
O=C1c2ccccc2-c2nnc(-c3ccc(F)cc3)cc21	TWEAK Fn14 block 75
C#CCOCCOCCOCCNc1nc(N2CCOCC2)nc(N2CCN(C(=O)CCCCCCCCCCNC(=O)[C@H]([C@@H](C)CC)n3cc(CCCCN=C(N)N)nn3)CC2)n1	none
O=c1c2[nH]c3cccc(Cl)c3c2ncn1CC1CCCO1 (centres undefined)	TWEAK Fn14 block 87.3, TROY NFkB inh 76.5
c1ccc(-c2nc(-c3nccc4ccccc34)oc2-c2ccccc2)cc1	TWEAK Fn14 block 73, TROY NFkB inh 60
CCC(=O)N(C1=C(NC(C)C)C(=O)c2ccccc2C1=O)C(C)C	none
Cc1ccc(Cl)cc1NS(=O)(=O)c1ccccc1	none
CN(C)S(=O)(=O)c1ccc(C(=O)Nc2nnc(-c3cccs3)o2)cc1	none
COc1ccc(/C=C2\SC(=S)N(CCCC(=O)N3CCN(C)CC3)C2=O)cc1	HIF-2a block 45
Cc1ccc(S(=O)(=O)NC(=O)c2cccc(Br)c2)cc1	TWEAK Fn14 block 84.5
CCOC(=O)N/N=C\c1ccc([N+](=O)[O-])s1	none
CN(C)CCCN=Cc1c(-c2ccccc2)[nH]n(-c2nc3ccccc3s2)c1=O	TWEAK Fn14 block 62, MITF TRPM1 inh inconclusive
